Casp6 inh – blocks human caspase-6 cleavage activity | P55212 | purified caspase-6, Z-VEID-R110 cleavage fluorescence | inhibition, % at 12.5 µM | 0.53% of 350,000 active | AID 686996;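 active = mean inhibition across replicates at least about 35%, with every replicate also reaching that limit, limit read from the data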;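 also: 0% = median of neutral control wells and 100% = no fluorescence left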
AF4-AF9 inh – inhibitors of human MLL-AF4/AF9 interaction. AlphaScreen, biotin-AF4 peptide binding to FLAG-AF9. 0.47% of 350,000 active. inhibition, % at 10 µM. AID 651704;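 active = every replicate reaching a set inhibition limit, whatever the replicate mean, cut at about 25% in these data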;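 also: 0% = plate neutral control median and 100% = total signal loss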
Ecoli rRNA inh – selective bacterial rRNA inhibition in E. coli; E. coli WT GFP vs humanized-ribosome RFP mutants, fluorescence, 24 h; hits give low values; DMSO median 0, no signal -100; GFP signal change (wild-type ribosome), % (no concentration beside the values); 1.6% of 350,000 active; AID 720706;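 active = significant combined selectivity score with lowered wild-type GFP, culture density cut under 30%, mutant RFP and density less affected; inactive = any of these conditions unmet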
NSD2 inh – inhibitors of human histone methyltransferase NSD2; inhibition, % at 12.5 µM; AID 743445; O96028; 0.54% of 310,000 active; NSD2 peptide methylation, AlphaScreen, 120 min; in the data active = inhibition above about 50%
RAD52 anneal inh – inhibitors of human RAD52 DNA annealing; 0.46% of 360,000 active; recombinant RAD52 DNA annealing, FRET fluorescence; inhibition, % at 18.7 µM;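 active = every replicate showing at least 50% inhibition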
Active calls of the source: *; / = no result shown; ! = a repeat was not active. This is a sample that favours compounds with a hit; in the whole collection about 2.5% have one here.

SMILES | Casp6 inh | AF4-AF9 inh | Ecoli rRNA inh | NSD2 inh | RAD52 anneal inh
O=C(COC(=O)c1ccccc1C(=O)c1ccc(Cl)cc1)NCCc1ccccc1 | -0.1 | -0.9 | -29.2* | 0.7 | -13.9
CC(=O)Nc1cccc(-c2ccnc3c2CC(C(=O)NCc2ccncc2)O3)c1 (centres undefined) | -7.5 | -8.3 | 4.0 | 25.0 | 4.3
Cc1noc(C)c1NC(=O)Nc1ccc2c(c1)C(=O)N([C@@H](C)CO)C[C@@H](C)[C@@H](CN(C)Cc1ccc(C(F)(F)F)cc1)OCCCC[C@@H](C)O2 | -2.9 | 8.4 | 1.9 | / | -3.3
C[C@@H]1CCCCO[C@@H](CN(C)C(=O)C2CCCCC2)[C@H](C)CN([C@@H](C)CO)C(=O)c2cc(NC(=O)CCCN(C)C)ccc2O1 | / | / | 1.7 | / | /
COc1cccc(S(=O)(=O)N2CCC3(CC2)CN[C@@H](CO)c2[nH]c4cc(OC)ccc4c23)c1 | / | 15.8 | -9.5 | / | /
COc1ccc2c3c(n(C)c2c1)[C@@H](CO)N(Cc1ccccc1OC)CC31CCN(C)CC1 | / | 26.3* | 2.3 | / | -20.5
O=S(=O)(c1ccc(-c2ccccc2)cc1)N1[C@@H]2CNC[C@H]1C2c1ccc(-c2cccnc2)cc1 (some centres undefined) | -1.7 | -2.9 | -36.4 | / | 66.4*
COc1ccc(/C=N/NC(=S)NCCc2ccccc2)cc1 | -2.1 | 0.1 | -22.1* | -1.7 | -9.6
Cc1ccc2nc(SCC(=O)Nc3nonc3N)[nH]c2c1 | 2.9 | -1.1 | 6.8 | -2.6 | -3.9
NC(=NCCc1c[nH]c2ccccc12)NS(=O)(=O)c1ccc(F)cc1 | 0.6 | 7.1 | -19.8* | 0.6 | -18.3
O=[N+]([O-])c1cccc(-c2csc(N/N=C/c3cccc(O)c3)n2)c1 | 10.8 | 4.2 | -41.5* | -1.1 | -15.4
O=[N+]([O-])c1ccc(/C=N/NC(=S)Nc2ccc(Cl)cc2Cl)s1 | 1.0 | -1.6 | -19.0* | 4.1 | -15.5
CN(C)c1ccc(P(=O)(OCc2ccccc2)C(O)c2ccccc2)cc1 (centres undefined) | -1.5 | 1.5 | -20.1* | 2.6 | -11.0
COCC(=O)N(C)C[C@@H]1Oc2cc(C#Cc3cccnc3)ccc2S(=O)(=O)N([C@@H](C)CO)C[C@H]1C | 3.2 | -2.9 | 0.9 | / | 3.3
C[C@H](CO)N1C[C@H](C)[C@H](CN(C)CC2CC2)OCCCC[C@H](C)Oc2ccc(NC(=O)Nc3ccc(C(F)(F)F)cc3)cc2C1=O | -0.8 | 13.2 | -4.8 | / | 54.2*
CCc1nnc(NS(=O)(=O)c2ccc(NC(=S)NC(=O)/C=C/c3ccccc3)cc2)s1 | 20.8 | 3.2 | -37.0* | 16.3 | -15.3
CC(NCCC1(C(C)C)CCOC(C)(C)C1)c1cccs1 (centres undefined) | 0.1 | -1.3 | 12.1 | 0.3 | -10.9
O=C(C[C@H]1C=C[C@@H](NC(=O)c2ccc(F)cc2)[C@H](CO)O1)NCc1ccncn1 | 1.3 | -7.1 | 0.8 | / | 15.9
CCCC(=O)Nc1ccccc1NC(=O)CCC | / | / | / | -1.1 | /
CC[N+](CC)(CC#Cc1ccccc1)CC#Cc1ccccc1 | 1.0 | 1.5 | -44.6* | -2.1 | -1.6
COc1ccc(N[C@@H]2CCN3C(=O)c4ccccc4[C@@H]3C[C@H]2O)cc1 | 5.6 | 0.2 | 0.2 | / | -4.8
C[C@H]1CCCCO[C@@H](CN(C)Cc2ccc(C(=O)O)cc2)[C@@H](C)CN([C@@H](C)CO)C(=O)c2cc(NC(=O)Nc3ccc(C(F)(F)F)cc3)ccc2O1 | 1.2 | 0.9 | -3.9 | / | 2.4
CCOc1ccc(OCCSc2ccc(S(=O)(=O)N3CCN(C)CC3)cn2)cc1 | -1.2 | 27.0* | -57.1 | 8.4 | -4.9
CN1CCN(C(=O)C[C@H]2CC[C@@H]3[C@H](COC[C@@H](O)CN3C(=O)Nc3ccc(Cl)cc3)O2)CC1 | 1.4 | -2.1 | -27.4* | / | 4.8
COC(=O)[C@@H](NS(=O)(=O)c1cc(Br)ccc1Br)C(C)C | -2.6 | 2.5 | -26.5* | / | -9.5
SMILES | Casp6 inh | AF4-AF9 inh | Ecoli rRNA inh | NSD2 inh | RAD52 anneal inh
O=C(Cn1ncc(Cl)c(Cl)c1=O)Nc1ccc2c(c1)OCO2 | 2.2 | -4.8 | 1.9 | -0.9 | -6.4
Clc1cccc(Cc2c(-c3cccc(Cl)c3)nc3ccc(Br)cn23)c1 | -1.1 | 2.3 | -23.4* | / | -33.4
O=C(CN1CCCc2ccccc21)N/N=C/c1ccc(O)cc1O | -4.2 | 7.6 | -14.6* | 0.2 | -69.6
O=[N+]([O-])c1ccc(Cl)c(-c2ccc(/C=N/n3cnnc3)o2)c1 | 9.7 | -13.5 | 1.1 | 3.4 | -29.8
O=C(CC(=O)c1cc(Cl)ccc1O)c1ccccc1 | 1.2 | -7.9 | -27.2* | / | -10.8
O=C(NCc1cccs1)c1ccc(CS(=O)Cc2ccc(Cl)cc2)o1 (centres undefined) | 2.0 | -3.8 | -8.9 | 1.4 | -9.1
CN(C)C(=O)c1cccc(-c2ccc3c(c2)[C@H]2[C@H](CCN2C(=O)C2CCC2)[C@H](CO)N3)c1 | / | 2.8 | -2.1 | / | -22.6
O=C(/C=C/c1ccccc1)N(Cc1cccs1)C1CCS(=O)(=O)C1 (centres undefined) | 5.4 | / | -13.2 | -2.6 | -12.8
CC(CC(=O)Nc1ccc2c(c1)c(=O)n(C)n2-c1cccs1)c1ccccc1 (centres undefined) | 36.7* | -3.4 | -0.4 | -3.6 | -17.9
CC(=O)N(C)C[C@H]1Oc2c(cccc2N(C)C)C(=O)N(C)C[C@@H]1C | / | / | 0.5 | / | /
COc1ccc2c3c([nH]c2c1)[C@@H](CO)N(C(=O)c1ccc(F)cc1)CC31CCN(C(=O)CC2CC2)CC1 | / | -0.3 | 1.3 | / | /
O=C(NCCCN1CCOCC1)c1sc2cc(Cl)ccc2c1Cl | 1.9 | -0.4 | 5.2 | -1.6 | -1.0
Cc1ccc(S(=O)(=O)Nc2ccc3c(c2)C(=O)N([C@H](C)CO)C[C@H](C)[C@@H](CN(C)CC2CCCCC2)OCCCC[C@H](C)O3)cc1 | 1.1 | 9.8 | 1.5 | / | 40.6
Cc1cc(=O)[nH]c2ccccc12 | / | / | / | 1.1 | /
Cc1ccc(-c2ccc3c(c2)O[C@H](CN(C)Cc2cccnc2)[C@H](C)CN([C@@H](C)CO)S3(=O)=O)cc1 | -0.1 | 5.5 | -27.8 | / | 4.1
CCc1cc2c(NC(Cc3c[nH]c4ccccc34)C(=O)O)nc(C)nc2s1 (centres undefined) | 0.4 | 3.1 | -27.9* | -2.3 | -7.7
CN(C)C(=O)C[C@@H]1CC[C@H]2[C@H](COc3ccc(NC(=O)C4CCC4)cc3C(=O)N2C)O1 | -1.0 | -6.7 | 3.9 | / | -5.0
Cc1cccc(NC(=O)c2nc[nH]c2C(=O)N(C)CCO)c1 | -3.5 | 1.9 | -40.1* | / | -4.8
C[C@@H]1CN([C@H](C)CO)S(=O)(=O)c2ccc(C#CC3CC3)cc2O[C@@H]1CN(C)C(=O)C1CCC1 | -0.1 | -0.8 | -1.8 | / | -0.3
O=C(Nc1ccccc1N1CCN(C(=O)c2ccccc2)CC1)c1ccc([N+](=O)[O-])o1 | 1.9 | 6.6 | -25.1* | 2.2 | -19.6
COc1ccc(CN(C)C[C@@H]2OCCCC[C@@H](C)Oc3ccc(NC(=O)NC(C)C)cc3C(=O)N([C@H](C)CO)C[C@H]2C)cc1 | -0.3 | 14.0 | -0.2 | / | 25.0
CC(=O)c1sc(N/N=C/c2cccc(O)c2)nc1C | -2.0 | 6.2 | -20.7* | / | -8.5
Cc1cc(C)c(-n2c(SCc3nc4ccccc4s3)n[nH]c2=O)c(C)c1 | -1.2 | / | -23.9* | -0.6 | -17.0
Cc1cc(N2CCNC[C@@H]2C)ccc1N1CCS(=O)(=O)CC1 | -7.1 | / | 10.6 | / | -37.7

Screening results: PubChem, Broad Institute
